Molecules are shown by their SMILES. Several values for one entry are separate records, joined by “and”; a condition that tells them apart may be missing. Identical values can stand only once. Results filed as inconclusive are left out. Activity calls are given as the source filed them. Rule for the calls: active = hit-call score of the fitted dose curve at least 0.9, where 1 is the maximum; inconclusive = response in the unintended direction; inactive = score below 0.9.

This experiment is described as follows: ACEA_ER_AUC_viability: ACEA Biosciences xCELLigence Real-Time Cell Analysis on Estrogen Receptor Agonism for Viability (AID 2283782).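 Note: continuous compound exposure with impedance area under curve over 80 h; hit means loss of impedance signal meaning reduced cell growth or viability.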 The essentials: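 T-47D human breast cells in phenol red-free RPMI1640 with 10% charcoal-stripped FBS were dosed with an 8-point 1:4 dilution series from 100 uM top final concentration, in duplicate. Impedance-based growth was followed for 80 h; AUC analysed versus DMSO.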
As for `CC1=CC(=O)[C@H]2C[C@@H]1C2(C)C`, the AC50 is 31 µM (active).
As for `O=c1cc[nH]cc1`, the compound was called inactive.
On the same count and under the same terms, to `CCCCCC1CCC(=O)O1` (stereo not given) belongs “inactive”.
Same read-out and setting: to `CC(C)(C)C1CCC(O)CC1` (stereo not given) belongs “inactive”.
Still for that read-out and setting: to `C=C1CC[C@H]2O[C@]2(C)CC[C@@H]2[C@@H]1CC2(C)C` belongs “inactive”; to `CCCCCCCCOC(C)=O`, “inactive”; to `CC(CO)c1ccccc1` (stereo not given), “inactive”.
In the case of `CC(=O)CCc1ccc(O)cc1`, the outcome was inactive.
The same measure, in the same setting: to `CC(C)CCOC(=O)CC(C)C` belongs “inactive”; to `[Cu+]`, “inactive”; to `CC/C=C\CCOC(=O)C(C)C`, “inactive”.
On the same count and under the same terms, with `CCCCOCCOC(=O)c1ccccc1C(=O)OCCOCCCC` the entry was “inactive”; with `NS(=O)(=O)c1cc(C(=O)O)c(NCc2ccco2)cc1Cl`, “inactive”; with `CC(=O)c1ccc(O)cc1`, “inactive”.
Consider `CC(=O)OCC=C(C)CCC=C(C)CCC=C(C)C`, for which the outcome was inactive.
Still for that read-out and setting: with `CC(=O)C1C(=O)C=C(C)OC1=O` (stereo not given) the entry was “inactive”; with `CC/C=C\CCCCCCCCCCOC(C)=O`, “inactive”.
Same read-out and setting: with `CCC(C)(CCCC(C)C)OC(C)=O` (stereo not given) the entry was “inactive”; with `C=C(C)C(=O)OCCC(F)(F)C(F)(F)C(F)(F)C(F)(F)C(F)(F)C(F)(F)C(F)(F)C(F)(F)F`, “inactive”; with `CCCC1CCOC(C)S1` (stereo not given), “inactive”.
With `CCC(C)C1CCCCC1=O` (stereo not given), the compound was called inactive.
`CCCCC(CC)COCCO` (stereo not given): the compound was classed as inactive.
`C/C=C(\C)C(=O)OC/C=C(\C)CCC=C(C)C`: the AC50 is 78.2 µM (active).
Take `CCCCN(CCCC)CCCCCCN(CCCC)CCCC`: the outcome was inactive.
`CC(C)=CCCC(C)=CC(=O)O`: the compound was called inactive.
On the same count and under the same terms, to `ClCCOCCOCCCl` belongs “inactive”.
As to `O=C(c1ccc(OCCN2CCCCC2)cc1)c1c(-c2ccc(O)cc2)sc2cc(O)ccc12`, the AC50 was 11.1 µM (active) and 17.8 µM (active) and 18 µM (active).
Consider `CC12CCC(C1)C(C)(C)C2O` (stereo not given), for which the compound was called inactive.
For `CCCCCCCCCCCCN1CCOCC1`, the AC50 is 80.3 µM (active).
As for `CCC=C(C)C=O`, the result was inactive.
Same read-out and setting: with `CC(C)(O)CCc1ccccc1` the entry was “inactive”.
Regarding `CC/C=C\CCCCO`, the AC50 is 50 µM (active).
With `CC/C=C\CCOC(C)OCC` (stereo not given), the call was inactive.
For `C=CC(=O)OCC(CO)(COC(=O)C=C)COC(=O)C=C`, the half-maximal activity concentration (AC50) was 2.64 µM (active).
On to `NC(=O)NC(N)=O`, for which the compound was classed as inactive.

These data come from PubChem BioAssay (EPA / NIEHS).
